# Measured values reported in PubChem BioAssay (Tox21).
# Values joined by “and” are separate entries in the source; they are usually repeats but may differ in a detail not shown here. Identical values can stand only once. Results filed as inconclusive are left out. Where a call stands in place of a potency, no number is given. Some structures have more than one record in an assay (separate samples or runs), and their calls can disagree. Active and inactive are the calls of the source. Unless noted, the call rests on the fitted dose curve; in most records, active means well fitted curve in the direction sought with a large enough effect in the repeat runs; inconclusive means weak or mixed curves; inactive means no such curve, though single readings can be large; an effect the other way counts as inactive or inconclusive.
# Columns and labels:
# [1] = qHTS assay to identify small molecule antagonists of the thyroid receptor (TR) signaling pathway - cell viability counter screen (AID 743064); further: nearly all actives have a fitted effect of over 50% in size; further: potency means the concentration at half of the fitted maximal effect
# In short: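 Same-well viability check: GH3.TRE-Luc cells stimulated with 1 nM T3 alongside test compound for 23.5 h, followed by CellTiter-Fluor fluorescence.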
# [2] = tested on: thyroid hormone receptor (rat, GH3 cells); assay: qHTS assay to identify small molecule agonists of the thyroid receptor (TR) signaling pathway (AID 743066; calls by dose curve)
# [3] = qHTS assay to identify small molecule antagonists of the estrogen receptor alpha (ER-alpha) signaling pathway - cell viability counter screen (AID 743074; calls by dose curve; further: nearly all actives have a fitted effect of over 45% in size)
# [4] = qHTS assay to identify small molecule antagonists of the estrogen receptor alpha (ER-alpha) signaling pathway using the BG1 cell line - cell viability counter screen (AID 743081);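 further: compound given together with 17beta-estradiol as the ER stimulus; nearly all actives have a fitted effect of over 45% in size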; further: potency means the concentration at half of the fitted maximal effect
# [5] = molecular target: Aromatase (Homo sapiens) (UniProt P11511); assay: qHTS assay to identify aromatase inhibitors (AID 743083); further: series mostly up to about 70 µM; nearly all actives have a fitted effect of over 55% in size
# [6] = molecular target: Estrogen receptor (Homo sapiens) (UniProt P03372); assay: qHTS assay to identify small molecule antagonists of the estrogen receptor alpha (ER-alpha) signaling pathway (AID 743069; active means well fitted curve in the direction sought with a large enough effect in the signal ratio in the repeat runs, not every such curve was filed as active; the % refers to the signal ratio; further: potency means the concentration at half of the fitted maximal effect)
# In short: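 Screening used a UAS-driven beta-lactamase reporter integrated into HEK293 cells expressing ER-alpha, stimulated with 17beta-estradiol alongside test compounds over 18 hr at 37C; signal came from LiveBLAzer B/G FRET fluorescence.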
# [7] = molecular target: Estrogen receptor (Homo sapiens) (UniProt P03372); assay: qHTS assay to identify small molecule agonists of the estrogen receptor alpha (ER-alpha) signaling pathway (AID 743075; calls by dose curve; further: potency means the concentration at half of the fitted maximal effect)
# [8] = molecular target: Estrogen receptor (Homo sapiens) (UniProt P03372); assay: qHTS assay to identify small molecule agonists of the estrogen receptor alpha (ER-alpha) signaling pathway using the BG1 cell line (AID 743079); further: nearly all actives have a fitted effect of over 20% in size; further: potency means the concentration at half of the fitted maximal effect
# [9] = qHTS assay to identify small molecule antagonists of the estrogen receptor alpha (ER-alpha) signaling pathway using the BG1 cell line (AID 743080; calls by dose curve; further: series mostly up to about 70 µM; nearly all actives have a fitted effect of over 25% in size)
# In short: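 Antagonist mode: compounds in DMSO were pinned onto BG1-Luc-4E2 cells alongside 17beta-estradiol agonist, incubated 21.5 h, and ERE-driven luciferase measured with ONE-Glo. Cytotoxicity was multiplexed using CellTiter-Fluor fluorescence.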
# [10] = qHTS assay to identify small molecule antagonists of the thyroid receptor (TR) signaling pathway (AID 743065); further: potency means the concentration at half of the fitted maximal effect; nearly all actives have a fitted effect of over 55% in size
# In short: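 GH3.TRE-Luc rat pituitary cells carrying two TR response elements driving luciferase were plated for 4 h, given compound plus 1 nM T3 (final), and incubated 23.5 h at 37 C. ONE-Glo luminescence measured reporter inhibition; CellTiter-Fluor fluorescence tracked cytotoxicity.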
# Estrogen receptor (Homo sapiens), sequence (P03372 whole entry, looked up): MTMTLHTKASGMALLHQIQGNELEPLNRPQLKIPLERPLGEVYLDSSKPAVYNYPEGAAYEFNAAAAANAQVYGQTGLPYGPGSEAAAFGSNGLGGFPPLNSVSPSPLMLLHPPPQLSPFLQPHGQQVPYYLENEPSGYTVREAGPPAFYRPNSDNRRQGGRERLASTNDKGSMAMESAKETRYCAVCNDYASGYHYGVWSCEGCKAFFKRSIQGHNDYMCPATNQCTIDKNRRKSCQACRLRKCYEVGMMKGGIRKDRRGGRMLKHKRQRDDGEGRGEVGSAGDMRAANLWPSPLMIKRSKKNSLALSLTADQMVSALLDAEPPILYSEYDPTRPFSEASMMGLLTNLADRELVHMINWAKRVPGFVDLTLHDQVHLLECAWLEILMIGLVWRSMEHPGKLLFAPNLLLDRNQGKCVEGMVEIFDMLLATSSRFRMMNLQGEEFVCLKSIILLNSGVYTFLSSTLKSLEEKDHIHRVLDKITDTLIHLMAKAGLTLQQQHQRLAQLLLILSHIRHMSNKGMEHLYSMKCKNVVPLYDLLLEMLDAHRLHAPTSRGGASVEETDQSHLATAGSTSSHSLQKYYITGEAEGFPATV
# Aromatase (Homo sapiens), sequence (P11511 whole entry, looked up): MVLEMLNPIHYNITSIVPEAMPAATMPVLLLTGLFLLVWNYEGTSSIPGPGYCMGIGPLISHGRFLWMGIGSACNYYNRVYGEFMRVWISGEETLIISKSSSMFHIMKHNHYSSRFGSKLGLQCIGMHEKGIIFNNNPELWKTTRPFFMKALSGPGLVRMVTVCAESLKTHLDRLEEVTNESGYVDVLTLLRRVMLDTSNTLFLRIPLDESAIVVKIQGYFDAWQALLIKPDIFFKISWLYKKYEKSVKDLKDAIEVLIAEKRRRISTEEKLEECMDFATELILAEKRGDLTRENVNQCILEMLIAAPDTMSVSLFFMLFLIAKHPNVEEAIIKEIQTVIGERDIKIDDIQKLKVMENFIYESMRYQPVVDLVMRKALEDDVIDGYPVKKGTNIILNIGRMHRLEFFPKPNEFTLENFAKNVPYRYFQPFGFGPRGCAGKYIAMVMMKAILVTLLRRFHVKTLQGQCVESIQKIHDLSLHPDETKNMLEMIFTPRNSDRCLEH
Structure (SMILES),Potency [1],Potency [2],outcome [3],Potency [4],Potency [5],Potency [6],Potency [7],Potency [8],Potency [9],Potency [10]
CCCCCCCCCCCCOCCO,inactive,inactive,inactive,inactive,inactive,,,,,
OCc1cccnc1,inactive,inactive,inactive,inactive,inactive,inactive,inactive,inactive,inactive,
COc1ccc(NC(C)=O)cc1N,inactive,inactive,inactive,inactive,inactive,inactive,54.7 µM [activator] (active) and inactive,54.3 µM (active) and inactive,inactive,
Nc1cc([N+](=O)[O-])ccc1O,30.6 µM (active) and 60.8 µM (active),inactive,inactive,54.5 µM (active),inactive,,,,,
O=C(CC(C(=O)OC1CCCCC1)S(=O)(=O)O)OC1CCCCC1 (centres undefined),inactive,inactive,inactive,inactive,inactive,,,,,
O=P(OC(CCl)CCl)(OC(CCl)CCl)OC(CCl)CCl,,inactive,inactive,inactive,,54.9 µM [inhibitor] (active),inactive,inactive,inactive,61.1 µM (active)
Cc1ccc(N(C)C)cc1,inactive,inactive,inactive,inactive,inactive,inactive,inactive,61.1 µM (active),inactive,
CCc1ccc(CCOc2ccc(CC3SC(=O)NC3=O)cc2)nc1 (centres undefined),inactive,inactive,inactive,inactive,inactive,inactive,inactive,,inactive,
c1ccc(OCCOc2ccccc2)cc1,inactive,inactive,inactive,inactive,inactive,inactive,inactive,61.1 µM (active) and 54.5 µM (active),,
CCCCCC/C(C=O)=C\c1ccccc1,inactive,inactive,inactive,inactive,inactive,,,,,
C[C@H]1C[C@@H]2[C@H]([C@@H](O)C[C@@]3(C)[C@H]2CC[C@]3(O)C(=O)CO)[C@@]2(C)C=CC(=O)C=C12,inactive,inactive,inactive,inactive,inactive,,,,,
C#C[C@]1(O)CC[C@H]2[C@@H]3CCC4=CC(=O)CC[C@@H]4[C@H]3CC[C@@]21C,,,inactive,inactive,inactive,,,,inactive,
c1ccc2scnc2c1,inactive,inactive,inactive,inactive,inactive,inactive,inactive,inactive,inactive,
CCCCC(CC)COC(=O)CS (centres undefined),inactive,inactive,inactive,inactive,,,,,,
Nc1ccccc1[N+](=O)[O-],inactive,inactive,inactive,inactive,inactive,,,,,
CCCCC(CC)COC(=O)C(C#N)=C(c1ccccc1)c1ccccc1 (centres undefined),inactive,inactive,,inactive,inactive,,,,,
O=C(O)c1cc(=O)c2c(OCC(O)COc3cccc4oc(C(=O)O)cc(=O)c34)cccc2o1,,,inactive,inactive,inactive,inactive,inactive,inactive,inactive,
